Assay results from PubChem BioAssay (NCATS).
Inconclusive results are not listed. Active and inactive are the calls of the source. Unless noted, calls come from the whole dose curve; as a rule, active = well fitted curve in the direction sought with a large enough effect; inconclusive = small, poorly fitted or top-dose-only effect, or another doubt; inactive = no such curve, though single readings can be large; an effect the other way counts as inactive or inconclusive.

Columns and labels:
[1] = target: Vitamin D3 receptor (Homo sapiens) (UniProt P11473); test: qHTS assay for small molecule agonists of vitamin D receptor signaling (AID 588543; calls by dose curve;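 note: 0% = DMSO basal and 100% = reference agonist control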)
Chain of Vitamin D3 receptor (Homo sapiens) (P11473 whole entry, looked up): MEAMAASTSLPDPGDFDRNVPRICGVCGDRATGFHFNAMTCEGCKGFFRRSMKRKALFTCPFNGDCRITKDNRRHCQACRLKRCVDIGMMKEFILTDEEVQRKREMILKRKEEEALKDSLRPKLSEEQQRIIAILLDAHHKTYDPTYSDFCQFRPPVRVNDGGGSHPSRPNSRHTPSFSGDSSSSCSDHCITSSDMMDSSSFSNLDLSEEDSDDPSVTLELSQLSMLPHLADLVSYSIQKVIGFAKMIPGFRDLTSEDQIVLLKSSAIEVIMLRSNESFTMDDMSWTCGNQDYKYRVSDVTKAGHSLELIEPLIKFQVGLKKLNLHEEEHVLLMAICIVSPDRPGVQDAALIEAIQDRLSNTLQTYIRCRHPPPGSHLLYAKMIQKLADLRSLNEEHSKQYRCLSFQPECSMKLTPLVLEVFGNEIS
How it was run: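 qHTS in agonist mode: compound titrations stimulate a VDR-driven β-lactamase reporter in HEK293T cells over 16 h at 37 °C. Response normalized to 50 nM 1α,25-dihydroxyvitamin D3 = 100%, DMSO = 0%; Hill fitting gives EC50 and maximal response.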

[2] = qHTS assay for small molecule antagonists of retinoid X receptor alpha signaling (AID 588546; active = well fitted inhibition curve with a large enough effect in the signal ratio, with a control signal flat, not every such curve was filed as active; the % refers to the signal ratio;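 note: cells stimulated with 9-cis-retinoic acid as agonist; % is set by controls: 0 for no effect and ±100 for the full control effect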); conditions: HEK293T RXRa-UAS-bla, beta-lactamase ratio, antagonist mode; measured here: W530 green channel, cytotoxicity proxy
How it was run: (§1)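 Beta-lactamase reporter inhibition, read as CCF4 fluorescence ratio (ex 405, em 460/530 nm) after 2 h at RT. HEK293T UAS-bla cells, 2500/well, were stimulated with 9-cis-RA at 500 or 100 nM final alongside test compound for 18 h at 37 C.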

[3] = target: Retinoic acid receptor RXR-alpha (Homo sapiens) (UniProt P19793); test: as above; conditions: HEK293T RXRa-UAS-bla, beta-lactamase ratio, antagonist mode
Chain of Retinoic acid receptor RXR-alpha (Homo sapiens) (P19793 whole entry, looked up): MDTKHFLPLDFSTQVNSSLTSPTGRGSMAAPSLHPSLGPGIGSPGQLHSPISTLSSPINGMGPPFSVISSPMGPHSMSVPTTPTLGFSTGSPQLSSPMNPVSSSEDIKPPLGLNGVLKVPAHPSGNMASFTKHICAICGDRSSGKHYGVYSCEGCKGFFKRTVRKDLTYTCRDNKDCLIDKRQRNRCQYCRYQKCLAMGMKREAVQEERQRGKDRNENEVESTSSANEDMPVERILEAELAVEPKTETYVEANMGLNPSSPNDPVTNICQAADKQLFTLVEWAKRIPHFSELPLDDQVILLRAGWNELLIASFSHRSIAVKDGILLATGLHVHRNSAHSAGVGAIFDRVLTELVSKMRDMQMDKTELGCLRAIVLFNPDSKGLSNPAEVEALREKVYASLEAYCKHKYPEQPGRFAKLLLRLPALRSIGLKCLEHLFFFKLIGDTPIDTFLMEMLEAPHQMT
How it was run: as §1

[4] = target: Thyroid hormone receptor beta (Homo sapiens) (UniProt P10828); test: qHTS assay for small molecule antagonists of thyroid hormone receptor beta signaling (AID 588547; active = well fitted inhibition curve with a large enough effect in the signal ratio, with a control signal flat, not every such curve was filed as active; the % refers to the signal ratio;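 note: cells stimulated with 0.4 nM T3 agonist during compound exposure; series mostly up to about 77 µM; % is set by controls: 0 for no effect and ±100 for the full control effect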); conditions: TR-UAS-bla HEK293, beta-lactamase ratio, antagonist mode, 18 h
Chain of Thyroid hormone receptor beta (Homo sapiens) (P10828 whole entry, looked up): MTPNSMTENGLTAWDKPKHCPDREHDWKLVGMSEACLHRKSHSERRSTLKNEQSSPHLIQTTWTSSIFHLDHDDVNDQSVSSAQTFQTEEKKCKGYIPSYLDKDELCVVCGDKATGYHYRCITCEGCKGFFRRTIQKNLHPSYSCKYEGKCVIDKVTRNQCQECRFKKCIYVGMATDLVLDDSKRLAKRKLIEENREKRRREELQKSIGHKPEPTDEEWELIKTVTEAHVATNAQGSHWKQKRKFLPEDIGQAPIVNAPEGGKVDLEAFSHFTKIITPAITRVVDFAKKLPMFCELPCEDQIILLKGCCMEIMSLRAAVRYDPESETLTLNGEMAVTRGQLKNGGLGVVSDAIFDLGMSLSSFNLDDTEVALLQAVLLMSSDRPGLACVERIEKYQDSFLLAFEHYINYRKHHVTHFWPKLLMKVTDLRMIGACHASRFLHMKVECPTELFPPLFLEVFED
How it was run: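 TR-UAS-bla GripTite HEK293 cells in 2% charcoal/dextran FBS medium; compounds 0.59 nM to 92 uM with T3 at 0.4nM final, 18 h at 37 C. Beta-lactamase read by CCF4 fluorescence (460/530 nm); Hill fits gave IC50 and efficacy.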

[5] = target: Voltage-gated inwardly rectifying potassium channel KCNH2 (Homo sapiens) (UniProt Q12809); test: qHTS Assay for Small Molecule Inhibitors of the Human hERG Channel Activity (AID 588834);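 note: U2OS cells transduced with hERG by BacMam; top concentration of the series differs between compounds; % is set by controls: 0 for no effect and ±100 for the full control effect; lower thallium flux fluorescence means stronger hERG block; nearly all actives have a fitted effect of over 50% in size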
Chain of Voltage-gated inwardly rectifying potassium channel KCNH2 (Homo sapiens) (Q12809 whole entry, looked up): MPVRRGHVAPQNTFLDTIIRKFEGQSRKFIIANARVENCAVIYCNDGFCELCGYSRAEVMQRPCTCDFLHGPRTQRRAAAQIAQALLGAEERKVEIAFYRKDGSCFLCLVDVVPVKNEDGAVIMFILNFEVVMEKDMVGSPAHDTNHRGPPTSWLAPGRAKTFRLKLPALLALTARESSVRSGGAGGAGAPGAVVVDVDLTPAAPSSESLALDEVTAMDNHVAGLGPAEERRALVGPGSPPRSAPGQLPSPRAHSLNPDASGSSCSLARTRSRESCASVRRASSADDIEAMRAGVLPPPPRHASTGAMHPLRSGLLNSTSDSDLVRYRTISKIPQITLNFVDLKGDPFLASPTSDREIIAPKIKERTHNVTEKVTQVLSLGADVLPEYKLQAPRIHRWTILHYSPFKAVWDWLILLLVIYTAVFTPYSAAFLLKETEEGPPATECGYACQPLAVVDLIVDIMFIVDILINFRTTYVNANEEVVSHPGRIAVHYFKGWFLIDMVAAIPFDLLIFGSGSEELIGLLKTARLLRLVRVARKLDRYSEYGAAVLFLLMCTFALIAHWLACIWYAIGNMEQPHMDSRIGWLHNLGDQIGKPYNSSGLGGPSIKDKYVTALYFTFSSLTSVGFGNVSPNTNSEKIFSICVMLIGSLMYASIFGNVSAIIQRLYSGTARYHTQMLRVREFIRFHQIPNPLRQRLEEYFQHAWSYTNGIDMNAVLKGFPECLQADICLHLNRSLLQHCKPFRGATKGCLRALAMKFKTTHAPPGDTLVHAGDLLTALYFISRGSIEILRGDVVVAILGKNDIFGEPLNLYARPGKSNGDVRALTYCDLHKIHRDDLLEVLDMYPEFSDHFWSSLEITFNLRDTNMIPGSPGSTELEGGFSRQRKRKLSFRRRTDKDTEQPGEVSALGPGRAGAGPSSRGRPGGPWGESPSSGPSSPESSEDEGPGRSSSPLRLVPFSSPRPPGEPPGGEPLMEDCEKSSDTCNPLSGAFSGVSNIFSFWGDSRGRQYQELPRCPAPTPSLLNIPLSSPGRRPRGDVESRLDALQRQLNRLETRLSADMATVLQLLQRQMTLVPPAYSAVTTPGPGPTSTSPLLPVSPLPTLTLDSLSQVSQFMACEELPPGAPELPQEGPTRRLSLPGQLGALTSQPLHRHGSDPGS
How it was run: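 Cells were infected with hERG-BacMam virus for 4 hrs at room temperature, grown overnight, then seeded at 2000/well. After dye loading and roughly 10 min compound treatment, thallium influx was triggered and fluorescence recorded.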

[6] = qHTS assay for small molecule activators of the p53 signaling pathway (AID 651743; active = well fitted activation curve with a large enough effect in the signal ratio, not every such curve was filed as active; the % refers to the signal ratio; note: series mostly up to about 92 µM; % of control where 0% means no effect); conditions: HCT-116 p53RE-bla, beta-lactamase FRET ratio, 16 h; activation: stronger effect = higher value
How it was run: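 Reporter: beta-lactamase driven by p53 response elements, stably integrated in HCT-116 cells. Cells seeded at 4,000/well, 5 h preincubation, compound (DMSO) 16 h at 37 C; B/G FRET substrate 2 h RT; fluorescence intensity read.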

[7] = qHTS assay for small molecule activators of the nuclear factor-kappa B (NF-kB) signaling pathway (AID 651749; active = well fitted activation curve with a large enough effect in the signal ratio; the % refers to the signal ratio; note: series mostly up to about 77 µM; % of control where 0% means no effect); conditions: NF-kB-bla ME-180 cells, beta-lactamase FRET ratio, 16 h; stronger effect = higher value
How it was run: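 NF-kB-bla ME-180 cells, 2,000/well; 23 nL compound or DMSO pinned; 16 hr, 37C/5% CO2; beta-lactamase FRET read-out.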

[8] = qHTS assay for small molecule disruptors of the mitochondrial membrane potential - 1 hr assay (AID 651754; calls by dose curve; note: % is set by controls: 0 for no effect and ±100 for the full control effect; nearly all actives have a fitted effect of over 35% in size)
How it was run: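 In this qHTS format, a 1 hr compound treatment of HepG2 cells precedes Mito-MPS staining, and membrane potential is judged from aggregate (red) against monomer (green) fluorescence intensity.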

[9] = qHTS assay for small molecule disruptors of the mitochondrial membrane potential - 5 hr assay (AID 651755; calls by dose curve; note: % is set by controls: 0 for no effect and ±100 for the full control effect; nearly all actives have a fitted effect of over 40% in size)
How it was run: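 Read-out: ratiometric Mito-MPS fluorescence, green monomer (ex 490/em 535) vs red mitochondrial aggregate (ex 540/em 590). HepG2 cells treated 5 hr at 37C before 30 min dye loading.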

[10] = target: Tumor necrosis factor (Homo sapiens) (UniProt P01375); test: qHTS assay to identify small molecules that stimulate Tumor Necrosis Factor-alpha (TNF-alpha) secretion (AID 651757; active = well fitted curve in the direction sought with a large enough effect in the signal ratio; the % refers to the signal ratio; note: 0% is about no effect)
Chain of Tumor necrosis factor (Homo sapiens) (P01375 whole entry, looked up): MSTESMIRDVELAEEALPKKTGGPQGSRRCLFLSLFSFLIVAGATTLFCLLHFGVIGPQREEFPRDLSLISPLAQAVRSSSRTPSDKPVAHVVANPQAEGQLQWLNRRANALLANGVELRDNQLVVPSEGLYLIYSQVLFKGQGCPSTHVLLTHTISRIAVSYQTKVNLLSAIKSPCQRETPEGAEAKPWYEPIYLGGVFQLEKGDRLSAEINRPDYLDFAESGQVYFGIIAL
How it was run: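 Using 3000 THP-1 cells per well, compounds and controls were applied for 17 hrs at 37 C. Detection followed with two labeled anti-TNF-alpha antibodies (cryptate donor, XL665 acceptor) for 3 hr at room temperature, measured by TR-FRET.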

[11] = qHTS assay to identify small molecules that stimulate interleukin-8 (IL-8) secretion (AID 651758; active = well fitted activation curve with a large enough effect in the signal ratio; the % refers to the signal ratio; note: 0% is about no effect)
How it was run: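 Compounds are added to THP-1 cells (2000 per well) and left 16 hrs at 37 C. A labeled anti-IL-8 antibody pair is then added, and IL-8 secretion is measured by time-resolved FRET after 1-3 hrs at room temperature.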

[12] = qHTS assay for environmental chemicals that activate the Aryl hydrocarbon Receptor (AhR) signaling pathway (AID 651777); conditions: 1A2-DRE human hepatoma cells, luciferase, 24 h; activation: stronger effect = higher value; note: % of control where 0% means no effect; nearly all actives have a fitted effect of over 15% in size
How it was run: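 Human hepatoma 1A2-DRE cells stably carrying a DRE/CYP1A2 promoter–luciferase reporter, 1,200 cells/well, exposed to compound 24 hr at 37 C. Luciferase read by One-Glo luminescence after 30 min at room temperature; increased signal marks AhR activation.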

[13] = target: Peroxisome proliferator-activated receptor alpha (Homo sapiens) (UniProt Q07869); test: qHTS assay for small molecule agonists of the peroxisome proliferator-activated receptor alpha (PPARalpha) signaling pathway (AID 651778); conditions: PathHunter PPARalpha complementation, chemiluminescence, 6 h; stronger effect = higher value; note: % of control where 0% means no effect
Chain of Peroxisome proliferator-activated receptor alpha (Homo sapiens) (Q07869 whole entry, looked up, the tested form may be a part): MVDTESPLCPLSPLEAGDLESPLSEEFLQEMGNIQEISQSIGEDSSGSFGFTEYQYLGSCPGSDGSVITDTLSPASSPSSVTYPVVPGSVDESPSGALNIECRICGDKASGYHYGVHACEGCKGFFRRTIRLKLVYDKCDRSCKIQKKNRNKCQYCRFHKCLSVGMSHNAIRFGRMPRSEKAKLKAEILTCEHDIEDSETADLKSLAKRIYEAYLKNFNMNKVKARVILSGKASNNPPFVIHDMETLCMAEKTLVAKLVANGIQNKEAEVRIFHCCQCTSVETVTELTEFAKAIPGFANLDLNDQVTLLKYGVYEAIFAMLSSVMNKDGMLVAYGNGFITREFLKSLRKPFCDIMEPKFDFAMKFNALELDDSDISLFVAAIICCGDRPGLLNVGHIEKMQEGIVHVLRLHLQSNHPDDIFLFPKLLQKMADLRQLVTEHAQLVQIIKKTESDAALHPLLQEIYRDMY
How it was run: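 Enzyme-fragment complementation assay in which ligand-bound PPARalpha translocates and forms an active enzyme that generates chemiluminescence. Cells were plated overnight, exposed to compound for 6 hr at 37 C, and then given detection reagent for 60 min at room temperature.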

[14] = target: Nuclear receptor ROR-gamma (Homo sapiens) (UniProt P51449); test: qHTS assay for small molecule antagonists of the retinoid-related orphan receptor gamma (ROR-gamma) signaling pathway (AID 651802);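 note: CHO cells with doxycycline-induced ROR-gamma expression; luciferase reporter luminescence driven by ROR response element; series mostly up to about 92 µM; % is set by controls: 0 for no effect and ±100 for the full control effect; nearly all actives have a fitted effect of over 60% in size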
Chain of Nuclear receptor ROR-gamma (Homo sapiens) (P51449 whole entry, looked up): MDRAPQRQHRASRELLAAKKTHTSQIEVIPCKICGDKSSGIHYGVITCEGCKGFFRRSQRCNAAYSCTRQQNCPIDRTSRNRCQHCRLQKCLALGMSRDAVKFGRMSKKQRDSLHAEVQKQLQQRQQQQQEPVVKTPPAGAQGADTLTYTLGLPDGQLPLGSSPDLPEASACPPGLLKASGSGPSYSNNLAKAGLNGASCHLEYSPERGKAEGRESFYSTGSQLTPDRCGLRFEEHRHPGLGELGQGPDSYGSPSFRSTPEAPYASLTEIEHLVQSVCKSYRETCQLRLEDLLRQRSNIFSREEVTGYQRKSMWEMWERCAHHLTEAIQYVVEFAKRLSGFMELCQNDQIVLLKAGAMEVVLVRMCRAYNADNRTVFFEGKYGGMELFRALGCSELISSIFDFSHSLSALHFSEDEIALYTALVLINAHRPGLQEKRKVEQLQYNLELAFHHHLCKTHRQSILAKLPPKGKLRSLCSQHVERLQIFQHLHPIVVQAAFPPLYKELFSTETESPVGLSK
How it was run: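 Doxycycline-induced reporter activity in engineered CHO cells (TET-inducible ROR, RORE-LUC) was measured by luminescence after 16hr compound exposure at 37C.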

[15] = qHTS assay for small molecule agonists of the antioxidant response element (ARE) signaling pathway measured by Nrf2-dependant transcriptional activity (AID 720636; active = well fitted curve in the direction sought with a large enough effect in the repeat runs; an effect the other way counts as inactive or inconclusive; note: % of control where 0% means no effect)
How it was run: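 ARE-luc HepG2 cells carrying an Nrf2-responsive luciferase reporter, in medium with 1% dialyzed FBS, exposed to compound for 16 hr at 37 C, 5% CO2. Luminescence read 30 min after ONE-Glo addition.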

[16] = qHTS assay for small molecule antagonists of the retinoid-related orphan receptor gamma (ROR-gamma) signaling pathway - cell viability counter screen (AID 720652; active = well fitted curve in the direction sought with a large enough effect in the repeat runs; an effect the other way counts as inactive or inconclusive;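 note: CHO reporter cells with doxycycline-induced ROR-gamma expression; series mostly up to about 92 µM; compound exposure lasted 16 hr before ATP read; % is set by controls: 0 for no effect and ±100 for the full control effect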)
How it was run: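 ATP-based viability readout in the ROR-gamma reporter CHO cells after 16 hr compound exposure under doxycycline induction.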

[17] = qHTS assay for small molecule agonists of the antioxidant response element (ARE) signaling pathway measured by Nrf2-dependant transcriptional activity - cell viability counter screen (AID 720653; active = well fitted curve in the direction sought with a large enough effect in the repeat runs; an effect the other way counts as inactive or inconclusive; note: % is set by controls: 0 for no effect and ±100 for the full control effect); conditions: ARE-bla HepG2 viability, CellTiter-Glo ATP luminescence, 16 h; stronger effect = lower value
How it was run: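 ARE-bla HepG2 cells treated with compounds for 16 h at 37C; this counter screen measures viability as intracellular ATP by CellTiter-Glo luminescence after 30 min at room temperature.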

[18] = qHTS assay for cell viability of HEK293 cells (AID 743288); conditions: ATP luminescence (CellTiter-Glo), 18 h, stronger effect = lower value; note: % is set by controls: 0 for no effect and ±100 for the full control effect; nearly all actives have a fitted effect of over 50% in size
How it was run: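 Quantitative high-throughput screen: compounds were pinned onto parental HEK293 cells (2,000 per well) after a minimum 5 h settling at 37 C, incubated 18 h at 37 C, and intracellular ATP measured by luciferase luminescence.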

[19] = qHTS assay for cell viability of the p53RE-bla HCT-116 cell line (AID 743292); note: % is set by controls: 0 for no effect and ±100 for the full control effect; nearly all actives have a fitted effect of over 55% in size
How it was run: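 CellSensor p53RE-bla HCT-116 cells (4,000/well) pre-incubated 5 h at 37 C, then exposed to compounds in DMSO for 16 h at 37 C. Viability read as ATP content by CellTiter-Glo luminescence after 30 min at room temperature.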

[20] = target: Nuclear receptor subfamily 1 group I member 2 (Rattus norvegicus) (UniProt Q9R1A7); test: qHTS assay for small molecule activators of the rat pregnane X receptor (rPXR) signaling pathway (AID 651751; call rule not given here; note: 0% is about no effect); conditions: rPXR reporter cells, luciferase (One-Glo), 24 h
Chain of Nuclear receptor subfamily 1 group I member 2 (Rattus norvegicus) (Q9R1A7 whole entry, looked up): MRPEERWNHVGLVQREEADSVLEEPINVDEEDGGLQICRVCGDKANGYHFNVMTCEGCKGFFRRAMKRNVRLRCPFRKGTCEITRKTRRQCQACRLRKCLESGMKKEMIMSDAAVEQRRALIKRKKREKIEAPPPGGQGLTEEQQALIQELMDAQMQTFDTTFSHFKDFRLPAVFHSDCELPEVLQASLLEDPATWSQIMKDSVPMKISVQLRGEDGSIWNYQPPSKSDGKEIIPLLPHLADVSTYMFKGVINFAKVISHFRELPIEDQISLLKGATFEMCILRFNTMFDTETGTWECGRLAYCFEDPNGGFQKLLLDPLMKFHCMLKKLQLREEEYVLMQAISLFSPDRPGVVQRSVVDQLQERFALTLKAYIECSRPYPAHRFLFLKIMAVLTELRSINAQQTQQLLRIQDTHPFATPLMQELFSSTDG

[21] = qHTS assay for small molecule activators of the human pregnane X receptor (PXR) signaling pathway (AID 720659; call rule not given here; note: 0% is about no effect)

CC(C)(COCC1CO1)COCC1CO1 (stereo unspecified)
inactive: outcome [1] | max response [3] 6.95% | activity change % (negative = inhibition) [4] -13.4% | Potency [5] | activation [6] 6.6% | activation [7] 0.814% | Potency [8] | Potency [9] | outcome [10] | Potency [11] | activation [12] -0.0471% | max response [13] -0.497% | Potency [14] | Potency [15] | Potency [16] | max response [17] 1.11% | max response [18] -5.18% | Potency [19] | max response [20] 1.93% | outcome [21]
21.1%: max response [2]
